Screening results: PubChem, National Center for Advancing Translational Sciences (NCATS)
The list is not random: actives were taken first. Their share in the collection is about 4.7%.
TGFb inhibitor = inhibitors of TGF-b signaling; AID 588855; HepG2 CAGA-GFP TGF-b/SMAD3 reporter, GFP fluorescence, 18 h; TGF-beta stimulated, 500 pg/mL final; 1.2% of 410,000 active; Potency, µM (doses to about 46.1 µM), for the others: at the highest dose activity, negative = inhibition, most hits filed as inhibitors; also: potency is read from the fitted curve at half-maximal effect; % is scaled to controls: 0 for no effect and ±100 for the full control effect; nearly all actives have a fitted effect of over 65% in size
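HEPG2 CAGA-GFP cells (1000/well, DMEM with 1% FBS) were pre-incubated 2 h at 37 degrees C, given compound by pin tool, then stimulated with TGF-beta at 500 pg/mL final for 18 h before per-cell GFP fluorescence imaging.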
DRD3 antagonist = D3 dopamine receptor (human) antagonism; D3R cells, DiscoveRx beta-arrestin luminescence, antagonist mode; stronger effect = lower value; max response, negative = inhibition, %; 2.5% of 360,000 active; AID 652054; in the data active = max response below about -50%; inconclusive = no clear call, values can overlap the other calls; also: % is scaled to controls: 0 for no effect and ±100 for the full control effect
Target sequence (P35462 whole entry, looked up): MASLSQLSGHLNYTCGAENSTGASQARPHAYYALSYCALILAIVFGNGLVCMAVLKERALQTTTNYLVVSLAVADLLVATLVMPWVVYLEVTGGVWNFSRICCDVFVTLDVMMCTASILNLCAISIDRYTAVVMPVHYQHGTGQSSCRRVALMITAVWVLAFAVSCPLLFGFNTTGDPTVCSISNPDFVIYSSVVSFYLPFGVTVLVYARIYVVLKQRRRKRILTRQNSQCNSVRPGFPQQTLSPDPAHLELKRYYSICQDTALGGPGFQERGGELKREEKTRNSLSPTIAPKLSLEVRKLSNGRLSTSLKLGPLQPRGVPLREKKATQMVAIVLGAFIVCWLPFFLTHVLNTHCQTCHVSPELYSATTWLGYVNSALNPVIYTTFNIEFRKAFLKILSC
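Cells expressing the human receptor were seeded at 1500 cells/well, incubated overnight at 37 degrees C in 5% CO2, then exposed to library compounds with dopamine controls for 90 minutes at 37 degrees C before luminescent detection.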
ATXN2 expr inh = inhibitors of ATXN2 expression; HEK-293 ATXN2-luciferase reporter, luminescence, 24 h; Potency, µM (titrated, usually from 57 µM), for the others: at the top dose activity change, negative = inhibition, actives largely listed as inhibitors; 0.72% of 360,000 active; also: potency is read from the fitted curve at half-maximal effect; % is scaled to controls: 0 for no effect and ±100 for the full control effect; nearly all actives have a fitted effect of over 55% in size
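ATXN2-luciferase reporter cells (luciferase flanked by upstream and downstream ATXN2 gene portions) were treated 24 h at 37 °C with compounds at up to 57 uM. SteadyGlo luminescence gave expression; GF-AFC fluorescence gave viability.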
DRD3 agonist = D3 dopamine receptor (human) agonism; P35462; D3R DiscoveRx beta-arrestin cells, luminescence, 90 min; max activation, %; 0.58% of 410,000 active; AID 652048; in the data active = max activation above about 30%; also: 0% is about no effect
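Agonist-mode cell screen: cells plated at 1500/well and incubated overnight at 37 °C, then exposed to library compounds for 90 min at 37 °C. Detection reagent was added for 30–60 min at room temperature, and luminescence was read.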
S2 tox = cell viability loss in ATXN counter-screen | S2 cells (HEK-293 line with an ATXN2-luciferase reporter) viability, CellTiter-Fluor protease fluorescence, 24 h | Potency, µM (doses to about 56.7 µM), hits mostly cytotoxic | 0.49% of 400,000 active | AID 651635; also: potency is read from the fitted curve at half-maximal effect; nearly all actives have a fitted effect of over 40% in size
HepG2 viability = counter-screen for TGF-b inhibitors: cytotoxicity in HepG2 cells; HepG2 CAGA-GFP viability, ATP luminescence, 18 h; Potency, µM (series often up to 46.1 µM), without a hit: at the highest dose activity change, negative = cytotoxicity, most hits filed as cytotoxic; 0.76% of 410,000 active; also: potency is read from the fitted curve at half-maximal effect
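HepG2 CAGA-GFP cells (1000/well, DMEM with 1% FBS) received compound, then TGF-beta at 500 pg/mL final, and were incubated 18 hours at 37 degrees C. Viability was read by CellTiter-Glo luminescence. Media-only wells were set as complete cell-killing and DMSO as no toxicity.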
Starred values were filed as active, the others as inactive; i = inactive; u = inconclusive; x = no result shown; [ ] = remark or other dose. Unless noted, calls follow the shape of the dose curve; as a rule, active = well fitted curve in the direction sought with a large enough effect; inconclusive = small, poorly fitted or top-dose-only effect, or another doubt; inactive = no such curve, though single readings can be large; an effect the other way counts as inactive or inconclusive.

SMILES | TGFb inhibitor | DRD3 antagonist | ATXN2 expr inh | DRD3 agonist | S2 tox | HepG2 viability
Cc1cc(C)c2c(C)ccnc2c1 | -4.0% | x | x | x | x | 0.8%
CCOC(=O)C1CCN(Cc2cc(C(C)(C)C)c(O)c(C(C)(C)C)c2)CC1 | -17.9% | u | -16.8% | -11.7 | u | -36.6%
Cc1cc(Nc2cccc(F)c2)nc(NCc2ccccc2)n1 | u | 5.4 | u | -5.4 | u | -79.9%
CCCCNC(=O)CCC(=O)Nc1ccc2nc(N3CCOCC3)cc(C)c2c1 | 3.1% | -15.3 | 42.5% | 6.4 | i | -18.5%
Cc1ccc(-c2noc(CCC(=O)N3CCN(c4cc(C)ccc4C)CC3)n2)cc1 | u | 53.1 | -3.9% | 5.9 | i | -4.3%
COc1cccc(/C=N/Nc2ncccc2[N+](=O)[O-])c1OC | -20.1% | u | 3.16µM* | -5.7 | i | -59.9%
CC=C(C)C(=O)O[C@H]1C(C)=C[C@]23C(=O)[C@@H](C=C(CO)[C@@H](O)[C@]12O)[C@H]1[C@@H](C[C@H]3C)C1(C)C | x | x | -14.6% | x | x | x
COc1cc(CNC(=O)C2CCCCN2S(=O)(=O)c2ccc(F)cc2)cc(OC)c1OC (configuration not stated) | -22.0% | x | -16.7% | 4.5 | i | -8.4%
COc1cc(/C=C/c2nc(C#N)c(NC(C)c3ccccc3)o2)cc(OC)c1OC (configuration not stated) | u | x | x | 13.2 | x | -37.4%
Cc1ccc(OCCN2CCC2(C)C(=O)NCc2cccc3ccccc23)cc1 (configuration not stated) | u | 7.9 | -23.0% | 1.9 | i | -13.1%
CC(C)CCNC(=O)C1CCN(C(=O)c2cc3sccc3n2Cc2ccc(Cl)cc2)CC1 | 6.31µM* | x | x | 0.4 | x | -20.9%
COc1ccc(C2(CNC(=O)CCC(=O)O)CCCC2)cc1OC | -10.9% | -51.2* | -3.3% | -0.3 | i | 8.9%
COc1ccc(/C=N/n2cnc3scc(-c4cccs4)c3c2=O)cc1OC | u | 31.2 | -2.7% | 0.8 | i | -1.9%
COc1cc2c(Nc3ccc(Cl)c(Cl)c3F)ncnc2cc1OCC1C[C@@H]2CN(C)C[C@H]2C1 | x | x | 30.6µM* | x | x | x
COc1ccc(NC(=O)CN2CCN(c3ccccc3F)CC2)cc1 | u | -87.4* | 1.5% | -11.3 | i | 0.2%
O=C1CC(c2cc(Br)ccc2F)c2cc3c(cc2N1)CCC3 (configuration not stated) | -3.8% | -5.6 | u | 7.3 | 4.47µM* | 4.4%
O=C(CNC(=O)c1ccncc1)N/N=C/c1cc(Br)ccc1O | u | 14.7 | u | 1.0 | u | -1.2%
CC(=O)c1ccc(S(=O)(=O)N2CCN(CCOc3ccc(Br)cc3)CC2)cc1 | u | -22.2 | u | 49.5* | u | -24.4%
CCN1CCC(N[C@H]2C[C@@H](C(=O)NC)N(Cc3cccc4ccccc34)C2)CC1 | x | x | x | x | i | x
COc1ccc(-c2noc(CCC(=O)NCCCN3CCN(c4ccccc4F)CC3)n2)cc1 | -27.9% | -94.9* | -25.1% | -13.0 | i | -22.4%
COc1ccc(CCNCC(O)COc2cccc(Br)c2)cc1 (configuration not stated) | -36.7% | -8.7 | u | -6.7 | i | 12.6µM*
Cc1c(N=Nc2c(-c3ccc([N+](=O)[O-])cc3)[nH]n(C(N)=S)c2=O)cccc1[N+](=O)[O-] | 8.91µM* | -24.0 | u | 12.4 | u | -22.6%
NNc1nc2c(-c3cccc(C(F)(F)F)c3)nnn2c2ccccc12 | u | 36.2 | 8.8% | 31.6* | i | -54.6%
COc1ccc(NC(=O)CN2CCC(C)CC2)cc1 | -9.2% | -69.1* | 14.3% | -19.7 | i | -18.8%
O=C(C1=C[C@H](C2CCCCC2)C[C@H](OCc2ccc(CO)cc2)O1)N1CCN(Cc2ccc3c(c2)OCO3)CC1 | u | u | u | -31.0 | u | -11.0%
SMILES | TGFb inhibitor | DRD3 antagonist | ATXN2 expr inh | DRD3 agonist | S2 tox | HepG2 viability
O=C(Nc1ccccc1C(=O)O)c1ccc(NC(=O)c2ccc(Br)o2)cc1 | 9.8% | 43.8 | -3.6% | 114.7* | i | -20.8%
COCc1nnc(NC(=O)c2sc3ccccc3c2Cl)s1 | 1.5% | 21.5 | 30.1% | -17.6 | i | -7.3%
COc1ccccc1NS(=O)(=O)c1cccc(C(=O)NC2CCN(Cc3ccccc3)CC2)c1 | -25.4% | -94.8* | u | -23.9 | u | -18.2%
Cc1ccc(C)c(N2CCN(C(=O)CCc3nc(-c4ccccc4C(F)(F)F)no3)CC2)c1 | u | 108.2 | -3.8% | 38.7* | i | -19.9%
COc1ccc(-n2nc([N+](=O)[O-])c(=NC3CCN(Cc4ccccc4)CC3)n2O)cc1 | u | -50.7* | -16.4% | -12.4 | u | -42.8%
CCc1cccc(C)c1Nc1c(-c2cccs2)nc2nc(C)cc(C)n12 | -16.4% | x | x | -2.7 | x | -35.1%
Cc1cc(=O)[nH]c(N=N/C(=N/Nc2ccc(O)cc2)c2ccccc2)n1 | -8.7% | -101.5* | u | 2.4 | u | -25.5%
O=C(CN1CC(c2ccccc2)CC1=O)N/N=C/c1cc(Br)ccc1O (configuration not stated) | -11.6% | 1.2 | 14.1µM* | 2.0 | i | 2.3%
Cc1nc2c(-c3ccccc3)c(C)[nH]n2c(=O)c1Cc1ccc(C(C)C)cc1 | -9.5% | x | u | -30.6 | i | -39.4%
Cc1ccc(CNC(=O)c2c[nH]c3ccc(S(=O)(=O)Nc4ccc(C(C)C)cc4)cc3c2=O)cc1 | u | x | x | 1.3 | x | 11.2µM*
CC(C)C(=O)NC(c1ccccc1)c1cc([N+](=O)[O-])c2cccnc2c1O (configuration not stated) | -9.3% | -76.7* | u | -19.0 | i | -40.1%
CN1CCCCc2c1nc1ccccc1c2N (tested in a mixture with another compound) | -7.2% | 11.9 | -9.1% | 0.9 | i | -0.1%
O=[N+]([O-])c1ccc(Sc2ccccn2)nc1 | -19.0% | -1.6 | 37.6% | 1.8 | i | -12.4%
O=C(NCCN1CCC(n2c(=O)[nH]c3ccccc32)CC1)c1cccc(F)c1 | x | -104.7* | 5.3% | -19.2 | i | x
CCNc1c(NC(=O)c2cc(OCC)c(OCC)c(OCC)c2)c(=O)oc2ccccc12 | -14.2% | x | 2.8% | -1.9 | i | -10.9%
CCOC(=O)c1ccc(Nc2nc3nonc3nc2Nc2cccc(C)c2C)cc1 | u | x | x | 9.7 | x | -45.0%
COc1ccc(-c2nc(SCC(=O)NC3CCCC3)c(-c3ccc(F)cc3)[nH]2)cc1 | 11.2µM* | x | x | -15.5 | x | -34.8%
O=C(NCCc1ccc(Cl)cc1)c1cc2c(s1)-c1ccccc1OC2 | 14.4% | x | -24.4% | -9.3 | i | -7.0%
CCCCCc1nn2cc(-c3ccccc3)nc2s1 | -6.0% | x | 22.4% | 37.2* | i | -11.1%
